Assay results: PubChem BioAssay
Active and inactive are the calls of the source.

Key:
[1] = optical density shifts of acrAB sulA E. coli – strain DRC41, OD650, 48 h, E. coli filamentation inducer project, primary screen (AID 1152); details: higher = more signal, called active from +8 up or from −8 down;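 also: E. coli MC1000 strain DRC41 lacking acrAB efflux pump and sulA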
[2] = probe aLefty1 binding on compound microarray – biochemical, small-molecule microarray, 635/667 nm fluorescence, primary screen (AID 1153); details: higher = more signal;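 also: score merges spot fluorescence with signal-to-noise ratio from the scanned slide images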
[3] = plasmodial surface anion channel blockers, osmotic lysis – cell-based, P. falciparum Indochina, OD700, 1 h, primary screen (AID 1154); details: P. falciparum Indochina infected RBC osmotic lysis, higher = more signal, called active from +8 up or from −8 down
[4] = plasmodial surface anion channel blockers, osmotic lysis – cell-based, P. falciparum Indochina, OD700, 2 h, primary screen (AID 1155);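 also: lysis reports solute entry through the parasite surface anion channel PSAC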; details: P. falciparum Indochina infected erythrocytes, higher = more signal, called active from +8 up or from −8 down
[5] = changes in parasitized red cell lysis, either direction – P. falciparum Indochina, OD700, 3 h, PSAC antagonist project, primary screen (AID 1156); details: P. falciparum-infected erythrocytes, osmotic lysis, higher = more signal, called active from +8 up or from −8 down
[6] = plasmodial surface anion channel blockers, osmotic lysis – cell-based, P. falciparum Indochina, OD700, 18 h, primary screen (AID 1157); details: P. falciparum Indochina infected erythrocytes, osmotic lysis OD700, 18 h; higher = more signal, called active from +8 up or from −8 down
[7] = S6 kinase pathway phospho-S6 level changes – cell-based, A549, cytoblot, luminescence, serum-stimulated, primary screen (AID 1158); details: 5 h, higher = more signal;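 also: serum-stimulated A549 lung adenocarcinoma cells; signal is phosphorylated S6 detected by cytoblot immunostaining with HRP secondary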
[8] = biological target: NADPH oxidase 2 (Homo sapiens) (UniProt P04839); assay: compounds shifting NOX2 Amplex Red fluorescence – cell-based, HEK293-NOX2, PMA-stimulated, NOX inhibitor project, primary screen (AID 1159); details: 45 min, higher = more signal, called active from +8 up or from −8 down; also: test concentration not given here
Sequence of NADPH oxidase 2 (Homo sapiens) (P04839 whole entry, looked up): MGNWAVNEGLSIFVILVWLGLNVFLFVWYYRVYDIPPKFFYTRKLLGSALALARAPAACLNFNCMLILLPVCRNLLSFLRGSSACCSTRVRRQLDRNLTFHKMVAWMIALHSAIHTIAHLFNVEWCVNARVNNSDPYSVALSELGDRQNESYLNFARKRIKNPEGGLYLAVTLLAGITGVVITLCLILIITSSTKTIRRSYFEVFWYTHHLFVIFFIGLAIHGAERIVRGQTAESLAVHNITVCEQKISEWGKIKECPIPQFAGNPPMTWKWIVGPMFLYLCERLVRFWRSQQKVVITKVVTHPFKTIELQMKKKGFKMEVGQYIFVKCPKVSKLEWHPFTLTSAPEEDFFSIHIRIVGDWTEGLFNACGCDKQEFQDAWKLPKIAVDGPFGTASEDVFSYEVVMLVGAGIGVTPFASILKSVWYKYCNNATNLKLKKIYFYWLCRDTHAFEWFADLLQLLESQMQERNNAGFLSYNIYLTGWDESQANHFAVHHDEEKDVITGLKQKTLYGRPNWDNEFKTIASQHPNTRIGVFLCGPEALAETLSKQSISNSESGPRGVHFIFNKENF

[9] = biological target: NADPH oxidase 4 (Homo sapiens) (UniProt Q9NPH5); assay: compounds shifting NOX4 Amplex Red fluorescence – cell-based, HEK293-NOX4, tetracycline-induced, NOX inhibitor project, primary screen (AID 1160); details: HEK293-NOX4, Amplex Red H2O2 fluorescence, 45 min; higher = more signal, called active from +8 up or from −8 down
Sequence of NADPH oxidase 4 (Homo sapiens) (Q9NPH5 whole entry, looked up): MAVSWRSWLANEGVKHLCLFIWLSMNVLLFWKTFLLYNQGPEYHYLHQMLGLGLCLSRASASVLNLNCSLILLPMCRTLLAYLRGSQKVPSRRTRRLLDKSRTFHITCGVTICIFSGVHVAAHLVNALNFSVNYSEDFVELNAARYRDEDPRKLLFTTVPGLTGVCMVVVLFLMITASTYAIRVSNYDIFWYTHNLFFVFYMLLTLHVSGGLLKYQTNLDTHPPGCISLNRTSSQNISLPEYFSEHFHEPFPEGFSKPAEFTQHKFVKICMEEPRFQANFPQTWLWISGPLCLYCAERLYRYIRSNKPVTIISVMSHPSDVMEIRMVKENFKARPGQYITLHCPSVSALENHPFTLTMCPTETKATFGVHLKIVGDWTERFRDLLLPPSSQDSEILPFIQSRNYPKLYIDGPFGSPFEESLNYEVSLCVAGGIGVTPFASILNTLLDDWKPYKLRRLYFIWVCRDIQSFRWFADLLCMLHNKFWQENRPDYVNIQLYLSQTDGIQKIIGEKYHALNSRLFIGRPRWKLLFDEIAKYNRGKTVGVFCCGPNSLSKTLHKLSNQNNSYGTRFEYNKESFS

[10] = biological target: NADPH oxidase 5 (Homo sapiens) (UniProt Q96PH1); assay: compounds shifting NOX5 Amplex Red fluorescence – cell-based, HEK293-NOX5, NOX inhibitor project, primary screen (AID 1161); details: HEK293-NOX5, ionomycin, 45 min, higher = more signal
Sequence of NADPH oxidase 5 (Homo sapiens) (Q96PH1 whole entry, looked up): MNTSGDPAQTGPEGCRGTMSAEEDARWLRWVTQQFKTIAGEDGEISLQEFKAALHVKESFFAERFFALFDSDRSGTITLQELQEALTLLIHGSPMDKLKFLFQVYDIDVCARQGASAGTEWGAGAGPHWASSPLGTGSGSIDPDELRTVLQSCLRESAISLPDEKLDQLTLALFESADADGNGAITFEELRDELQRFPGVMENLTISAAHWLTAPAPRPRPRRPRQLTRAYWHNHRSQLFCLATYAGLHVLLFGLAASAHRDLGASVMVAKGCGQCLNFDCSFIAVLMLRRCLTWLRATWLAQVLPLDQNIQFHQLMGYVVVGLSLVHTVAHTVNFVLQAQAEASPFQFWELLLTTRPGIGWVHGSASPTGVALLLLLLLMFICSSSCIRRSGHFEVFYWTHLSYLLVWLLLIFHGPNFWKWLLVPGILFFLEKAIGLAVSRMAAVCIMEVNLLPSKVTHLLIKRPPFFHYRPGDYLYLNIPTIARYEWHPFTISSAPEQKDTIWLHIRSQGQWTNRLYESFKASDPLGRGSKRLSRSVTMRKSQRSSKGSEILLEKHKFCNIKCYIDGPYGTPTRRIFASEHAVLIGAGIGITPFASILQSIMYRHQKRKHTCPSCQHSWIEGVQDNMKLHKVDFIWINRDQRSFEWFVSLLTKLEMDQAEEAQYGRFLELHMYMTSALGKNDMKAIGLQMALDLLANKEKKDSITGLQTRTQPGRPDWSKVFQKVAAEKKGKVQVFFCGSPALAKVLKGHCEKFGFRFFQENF

Compound	z-score [1]	composite z-score [2]	z-score [3]	z-score [4]	z-score [5]	z-score [6]	z-score [7]	z-score [8]	z-score [9]	z-score [10]
COC(=O)[C@@H]1CCCN1C(=O)[C@@H](C)CO	-0.926 (inactive)	-0.147	0.34 (inactive)	-0.603 (inactive)	0.864 (inactive)	-1.69 (inactive)	1.4	-0.366 (inactive)	-0.739 (inactive)	-1.15
COc1ccccc1CN1C(=O)c2ccccc2[C@@H](C(=O)NCC(F)(F)F)[C@@H]1c1ccc(CO)cc1	1.22 (inactive)	-0.242	2.54 (inactive)	0.346 (inactive)	-0.114 (inactive)	0.547 (inactive)	-0.189	0.629 (inactive)	0.732 (inactive)	-0.0947
C[C@@H](c1ccccc1)N1C(=O)[C@H]2[C@H]3[C@H](O)C=CC(=O)[C@@H]3CC[C@H]2C1=O	-0.0347 (inactive)	-0.193	-0.352 (inactive)	0.101 (inactive)	-0.555 (inactive)	-0.284 (inactive)	0.674	1.56 (inactive)	-0.0276 (inactive)	-0.276
COc1cccc([C@H]2Oc3ccc(OC)cc3C(=NOC(C)CN3CCCc4nc(C)c(C)cc43)[C@@H]2O)c1 (stereo not given in full)	-0.304 (inactive)	0.0809	2.47 (inactive)	0.542 (inactive)	0.714 (inactive)	0.465 (inactive)	-0.912	-1.12 (inactive)	-0.807 (inactive)	1.57
O=C1[C@H]2[C@H]3[C@H](O)[C@H](O)CC(=NO[C@@H]4O[C@H](CO)[C@@H](O)[C@H](O)[C@H]4O)[C@H]3CC[C@H]2C(=O)N1Cc1ccccc1	-0.906 (inactive)	0.0068	5.53 (inactive)	0.117 (inactive)	-0.19 (inactive)	-0.801 (inactive)	0.705	-2.63 (inactive)	0.587 (inactive)	0.353
C=C(/C(=C/C[C@H](OC(C)=O)c1ccc(OCCO)cc1)c1cnc2ccccc2c1)C(C)C	1.02 (inactive)	-0.314	12.8 (active)	1.64 (inactive)	1.56 (inactive)	0.749 (inactive)	0.268	-2.21 (inactive)	-0.569 (inactive)	-1.8
COC(=O)[C@@]1(Cc2ccc(F)cc2)[C@@H]2C(=CC(=O)[C@H]2CC(=O)C(=O)N(C)C)CN1C(=O)c1ccccc1	-0.975 (inactive)	0.589	3.38 (inactive)	1.81 (inactive)	-0.25 (inactive)	1.45 (inactive)	0.172	0.507 (inactive)	1.3 (inactive)	-0.494
CCOC(=O)NN=C1C[C@@H](O)[C@@H](O)[C@@H]2[C@@H]3C(=O)N(C[C@@H]4CCCO4)C(=O)[C@@H]3CC[C@@H]12	1.2 (inactive)	-0.245	0.564 (inactive)	-0.243 (inactive)	0.406 (inactive)	-0.0631 (inactive)	-0.0861	-0.543 (inactive)	0.111 (inactive)	0.354
C[C@H]1Cc2c(-c3ccccc3)nc3c(c2CO1)CN(CCOc1ccccc1)CC3	0.503 (inactive)	-0.199	1.65 (inactive)	0.407 (inactive)	0.301 (inactive)	0.0748 (inactive)	0.426	0.17 (inactive)	-0.0187 (inactive)	-0.605
CCOC(=O)NN=C1C[C@@H](O)[C@@H](O)[C@@H]2[C@@H]3C(=O)N(C(C)(C)C)C(=O)[C@@H]3CC[C@@H]12	-0.0206 (inactive)	-0.0601	0.209 (inactive)	-0.0313 (inactive)	-0.548 (inactive)	0.0353 (inactive)	-0.12	0.5 (inactive)	1.05 (inactive)	0.295
CC[C@@H](c1ccccc1)n1c(=O)n2n(c1=O)[C@H]1[C@H](O)[C@@H]3O[C@@H]3C(=NOCC(C)C)[C@H]1CC2	-1.11 (inactive)	-0.0508	-0.0462 (inactive)	-0.155 (inactive)	0.282 (inactive)	-0.0656 (inactive)	0.123	1.72 (inactive)	0.386 (inactive)	0.371
O=C1C[C@@H](O)[C@@H](O)[C@@H]2[C@@H]3C(=O)N(C4CCCCC4)C(=O)[C@@H]3CC[C@H]12	-0.246 (inactive)	-0.103	1.27 (inactive)	0.775 (inactive)	-0.059 (inactive)	0.423 (inactive)	0.403	-1.6 (inactive)	0.386 (inactive)	-0.883
O=C1[C@H]2[C@H]3[C@H](O)[C@H](O)CC(=NOC[C@@H](O)COCc4ccco4)[C@H]3CC[C@H]2C(=O)N1C1CCCCC1	-0.708 (inactive)	0.0245	1.6 (inactive)	-1.23 (inactive)	0.786 (inactive)	-2.32 (inactive)	0.988	-2.55 (inactive)	-0.583 (inactive)	-1.66
C=CC[C@@H]1C=C[C@H](ON=C[C@@H](OC)[C@H](C)C=CCC(=O)OC)[C@@H](CO)O1	0.324 (inactive)	0.0533	0.815 (inactive)	1.25 (inactive)	-0.335 (inactive)	0.465 (inactive)	-0.782	-0.022 (inactive)	-0.102 (inactive)	-0.255
O=C1[C@H]2[C@H]3[C@H](O)[C@H](O)CC(=NOCc4ccccc4)[C@H]3CC[C@H]2C(=O)N1c1cccc(Oc2ccccc2)c1	0.0144 (inactive)	-0.0193	6.64 (inactive)	1.42 (inactive)	0.969 (inactive)	0.525 (inactive)	-0.219	-1.86 (inactive)	-1.01 (inactive)	-3.91
CO[C@@H]1COC(=O)[C@@H]2CCCN2C(=O)[C@@H](C)COC(=O)[C@H](COCc2ccccc2)NC(=O)CC=C[C@H]1C	-2.21 (inactive)	-0.111	0.553 (inactive)	0.367 (inactive)	1.29 (inactive)	0.441 (inactive)	-0.493	-0.363 (inactive)	-0.643 (inactive)	-0.159
CC(C)=NOCc1cccc(-c2cc(-c3ccccc3)no2)c1	-1.79 (inactive)	0.194	0.648 (inactive)	-0.166 (inactive)	-0.532 (inactive)	-0.388 (inactive)	-0.947	1.21 (inactive)	0.439 (inactive)	-0.0547
O=C1[C@H]2[C@H]3[C@H](O)[C@H](O)CC(=NOCc4ccccc4)[C@@H]3CC[C@H]2C(=O)N1Cc1ccccc1	0.569 (inactive)	-0.147	0.124 (inactive)	0.321 (inactive)	0.0319 (inactive)	0.627 (inactive)	-0.618	-0.85 (inactive)	0.433 (inactive)	0.326
CCOC(=O)[C@H](Cc1ccccc1)NC(=O)CCC1CC(OC(=O)NCCc2ccc(F)cc2)CC2(CCCC(COC(=O)NCC(c3ccccc3)c3ccccc3)O2)O1 (stereo not given in full)	-0.455 (inactive)	-0.144	14.2 (active)	4.68 (inactive)	-0.261 (inactive)	0.688 (inactive)	-0.058	0.0978 (inactive)	-0.136 (inactive)	-0.234
CCOC(=O)[C@H](CC(C)C)NC(=O)CCC1CC(OC(=O)NCCc2ccc(F)cc2)CC2(CCCC(COC(=O)NCc3ccccc3)O2)O1 (stereo not given in full)	-1.06 (inactive)	0.0536	3.44 (inactive)	-1.22 (inactive)	1.39 (inactive)	-1.42 (inactive)	1.78	-0.945 (inactive)	-0.797 (inactive)	-2.24
C#CCCCON=C1C[C@@H](O)[C@@H](O)[C@@H]2[C@@H]3C(=O)N(c4cccc(Oc5ccccc5)c4)C(=O)[C@@H]3CC[C@@H]12	-0.164 (inactive)	-0.0929	2.87 (inactive)	1.29 (inactive)	1.24 (inactive)	0.354 (inactive)	-0.512	-2.13 (inactive)	-0.598 (inactive)	-0.786
CCOC(=O)NN=C1C[C@@H](O)[C@@H](O)[C@@H]2[C@@H]3C(=O)N(C4CCCCC4)C(=O)[C@@H]3CC[C@H]12	-1.02 (inactive)	-0.288	3.79 (inactive)	0.323 (inactive)	0.822 (inactive)	0.574 (inactive)	-0.0238	2.18 (inactive)	-1.17 (inactive)	-1.46
O[C@@H](Cc1ccccc1)[C@H]1C2C=CCCC(c3ccccc3)=C2CN1Cc1cccc(Cl)c1 (stereo not given in full)	3.28 (inactive)	-0.104	4.33 (inactive)	0.669 (inactive)	1.16 (inactive)	0.476 (inactive)	0.459	-0.384 (inactive)	-0.868 (inactive)	-0.41
CO[C@H]([C@@H](C)[C@H](OC)c1ccccc1)[C@H](C)[C@@H](OC)[C@H](C)C(C)=O	-0.558 (inactive)	-0.288	0.815 (inactive)	0.196 (inactive)	-0.181 (inactive)	0.269 (inactive)	-0.2	-0.0369 (inactive)	0.0305 (inactive)	0.447
Cn1cccc1C(O)C1C=CC2C(=O)NC(=O)C2N1Nc1ccccn1 (stereo not given)	-1.07 (inactive)	-0.289	2.33 (inactive)	2.41 (inactive)	0.801 (inactive)	1.49 (inactive)	-1.14	-2.54 (inactive)	-4.94 (inactive)	-5.28
O=C1[C@H]2[C@H]3[C@H](O)[C@H](O)CC(=NOCc4ccccc4)[C@H]3CC[C@H]2C(=O)N1C[C@@H]1CCCO1	0.144 (inactive)	0.0455	5.97 (inactive)	0.673 (inactive)	-0.0092 (inactive)	0.479 (inactive)	0.067	0.421 (inactive)	0.511 (inactive)	-1.46
